# Results as given in publication PMC7862700, “An all-to-all approach to the identification of sequence-specific readers for epigenetic DNA modifications on cytosine”.
# How the values were obtained:
# Test in all cases: DAPPL (digital affinity profiling via proximity ligation, sequencing); 10 mM Tris-HCl pH 7.5, 50 mM NaCl, 1 mM DTT, 4% glycerol, room temperature, 30 min; GST-TFs on glutathione beads, 16-mer random dsDNA library, 0.1% formaldehyde crosslink after washing; high values mean tight binding
# [1] = target: T1, FLI1 (Homo sapiens, UniProt Q01543 1-452); conditions: protein: recombinant; tags: N-terminal GST; dsDNA, one strand shown
# T1 sequence: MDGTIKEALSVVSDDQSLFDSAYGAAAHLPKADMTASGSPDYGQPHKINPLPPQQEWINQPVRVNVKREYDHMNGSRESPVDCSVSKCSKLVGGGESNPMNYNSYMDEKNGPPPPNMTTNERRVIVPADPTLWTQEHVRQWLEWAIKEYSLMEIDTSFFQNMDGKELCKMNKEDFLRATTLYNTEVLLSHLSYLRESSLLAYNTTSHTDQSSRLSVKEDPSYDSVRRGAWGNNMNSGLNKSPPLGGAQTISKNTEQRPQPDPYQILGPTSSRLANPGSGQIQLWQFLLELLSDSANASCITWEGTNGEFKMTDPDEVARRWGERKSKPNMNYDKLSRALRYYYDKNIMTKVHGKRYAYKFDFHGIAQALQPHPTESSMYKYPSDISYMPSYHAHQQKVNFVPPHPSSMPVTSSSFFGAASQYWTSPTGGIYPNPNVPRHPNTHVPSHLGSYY
# Method in brief: (§1)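 Pools of DNA-barcoded human transcription factors, expressed in yeast as GST fusions on glutathione beads and combined with a tag-only sample, were incubated with 200 nmole of a 16-mer random double-stranded DNA library. Incubation took 30 min at room temperature in Tris/NaCl/DTT/glycerol buffer and was followed by washing, 0.1% formaldehyde crosslinking, proximity ligation (BsaI/T4 ligase, 1 h, 37 °C), PCR amplification and sequencing on an Illumina NextSeq500. Binding signal is the ratio of a hexamer's read frequency for a factor to its frequency for the tag-only sample.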
# [2] = target: T2, ELK1 (Homo sapiens, UniProt P19419 1-428); conditions: protein: recombinant; tags: N-terminal GST; dsDNA, one strand shown
# T2 sequence: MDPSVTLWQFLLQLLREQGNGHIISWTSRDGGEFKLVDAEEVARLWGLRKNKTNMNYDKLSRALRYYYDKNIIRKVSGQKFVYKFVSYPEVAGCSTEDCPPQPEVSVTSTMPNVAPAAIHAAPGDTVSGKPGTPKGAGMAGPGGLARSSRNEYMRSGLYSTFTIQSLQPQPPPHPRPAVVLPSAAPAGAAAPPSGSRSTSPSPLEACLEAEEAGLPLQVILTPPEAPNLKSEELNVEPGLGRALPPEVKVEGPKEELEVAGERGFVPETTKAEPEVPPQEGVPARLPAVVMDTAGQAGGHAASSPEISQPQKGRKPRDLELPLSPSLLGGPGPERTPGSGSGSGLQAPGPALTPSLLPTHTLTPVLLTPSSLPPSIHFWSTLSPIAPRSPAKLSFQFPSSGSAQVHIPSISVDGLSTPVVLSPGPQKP
# Method in brief: as §1
# [3] = target: T3, GABPA (Homo sapiens, UniProt Q06546 1-454); conditions: protein: recombinant; tags: N-terminal GST; dsDNA, one strand shown
# T3 sequence: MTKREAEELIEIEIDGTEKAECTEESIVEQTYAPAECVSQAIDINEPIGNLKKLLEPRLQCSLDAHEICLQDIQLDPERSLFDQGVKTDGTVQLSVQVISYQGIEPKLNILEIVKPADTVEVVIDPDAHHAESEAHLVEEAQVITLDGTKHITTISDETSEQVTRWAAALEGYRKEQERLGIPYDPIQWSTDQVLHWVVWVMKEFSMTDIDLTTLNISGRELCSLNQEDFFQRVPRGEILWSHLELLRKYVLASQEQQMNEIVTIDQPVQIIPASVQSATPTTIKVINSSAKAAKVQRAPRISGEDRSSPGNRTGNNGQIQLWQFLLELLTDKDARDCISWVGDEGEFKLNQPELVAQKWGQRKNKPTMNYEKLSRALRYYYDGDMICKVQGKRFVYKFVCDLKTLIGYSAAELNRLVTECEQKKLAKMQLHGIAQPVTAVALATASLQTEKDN
# Method in brief: as §1
# [4] = target: T4, ERG (Homo sapiens, UniProt P11308 1-479); conditions: protein: recombinant; tags: N-terminal GST; dsDNA, one strand shown
# T4 sequence: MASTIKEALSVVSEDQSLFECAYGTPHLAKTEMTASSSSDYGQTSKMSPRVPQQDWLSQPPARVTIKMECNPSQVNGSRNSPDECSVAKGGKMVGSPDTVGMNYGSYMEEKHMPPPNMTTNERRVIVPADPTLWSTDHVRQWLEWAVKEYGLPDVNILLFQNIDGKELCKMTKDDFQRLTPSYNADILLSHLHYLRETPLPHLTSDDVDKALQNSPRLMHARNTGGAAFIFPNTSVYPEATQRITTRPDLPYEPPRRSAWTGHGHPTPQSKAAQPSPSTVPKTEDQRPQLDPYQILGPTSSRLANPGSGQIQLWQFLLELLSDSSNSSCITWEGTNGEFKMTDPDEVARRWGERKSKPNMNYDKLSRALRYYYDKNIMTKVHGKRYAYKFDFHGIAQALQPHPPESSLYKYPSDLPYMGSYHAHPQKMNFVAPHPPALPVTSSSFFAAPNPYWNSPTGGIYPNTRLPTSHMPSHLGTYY
# Method in brief: as §1
# [5] = target: ELF1 (Homo sapiens, UniProt P32519 1-619); conditions: protein: recombinant; tags: N-terminal GST; dsDNA, one strand shown
# Chain of ELF1 (P32519 whole entry): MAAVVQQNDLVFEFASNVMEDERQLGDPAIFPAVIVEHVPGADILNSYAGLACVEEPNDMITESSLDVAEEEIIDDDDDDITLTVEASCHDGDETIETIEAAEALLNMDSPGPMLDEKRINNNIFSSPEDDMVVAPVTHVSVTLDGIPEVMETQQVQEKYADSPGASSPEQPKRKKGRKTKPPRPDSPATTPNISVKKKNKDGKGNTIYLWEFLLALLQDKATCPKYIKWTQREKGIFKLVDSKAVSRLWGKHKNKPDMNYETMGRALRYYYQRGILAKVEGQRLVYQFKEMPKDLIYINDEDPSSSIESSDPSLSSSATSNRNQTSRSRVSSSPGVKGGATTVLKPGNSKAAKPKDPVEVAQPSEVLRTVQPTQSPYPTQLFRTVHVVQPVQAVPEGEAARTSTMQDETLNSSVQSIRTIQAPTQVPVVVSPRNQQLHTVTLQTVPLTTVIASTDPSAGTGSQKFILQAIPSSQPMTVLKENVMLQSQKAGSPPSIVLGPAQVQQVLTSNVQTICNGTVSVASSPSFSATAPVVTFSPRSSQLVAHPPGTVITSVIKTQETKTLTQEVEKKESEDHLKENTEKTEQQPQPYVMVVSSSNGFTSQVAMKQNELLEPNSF
# Method in brief: as §1
# [6] = target: T5, EHF (Homo sapiens, UniProt Q9NZC4 1-300); conditions: protein: recombinant; tags: N-terminal GST; dsDNA, one strand shown
# T5 sequence: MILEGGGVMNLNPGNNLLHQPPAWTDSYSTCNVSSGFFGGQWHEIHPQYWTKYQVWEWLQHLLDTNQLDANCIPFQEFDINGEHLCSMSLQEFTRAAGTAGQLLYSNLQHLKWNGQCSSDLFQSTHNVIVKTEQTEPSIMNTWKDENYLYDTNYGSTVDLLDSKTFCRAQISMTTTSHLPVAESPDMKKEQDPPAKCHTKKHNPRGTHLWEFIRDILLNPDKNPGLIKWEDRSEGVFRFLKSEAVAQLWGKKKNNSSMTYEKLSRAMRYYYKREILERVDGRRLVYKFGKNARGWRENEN
# Method in brief: as §1
# [7] = target: SPI1 (Homo sapiens, UniProt P17947 1-270); conditions: protein: recombinant; tags: N-terminal GST; dsDNA, one strand shown
# Method in brief: as §1
# [8] = target: SPIB (Homo sapiens, UniProt Q01892 1-262); conditions: protein: recombinant; tags: N-terminal GST; dsDNA, one strand shown
# Chain of SPIB (Q01892 whole entry): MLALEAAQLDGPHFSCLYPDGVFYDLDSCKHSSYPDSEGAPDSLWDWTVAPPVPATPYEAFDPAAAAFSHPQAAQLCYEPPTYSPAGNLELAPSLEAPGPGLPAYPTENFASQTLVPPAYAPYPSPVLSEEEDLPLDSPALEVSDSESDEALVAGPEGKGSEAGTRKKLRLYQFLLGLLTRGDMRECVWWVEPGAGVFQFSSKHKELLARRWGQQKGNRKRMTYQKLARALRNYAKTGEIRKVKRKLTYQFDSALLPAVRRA
# Method in brief: as §1
# [9] = target: T6, ELK3 (Homo sapiens, UniProt P41970 1-407); conditions: protein: recombinant; tags: N-terminal GST; dsDNA, one strand shown
# T6 sequence: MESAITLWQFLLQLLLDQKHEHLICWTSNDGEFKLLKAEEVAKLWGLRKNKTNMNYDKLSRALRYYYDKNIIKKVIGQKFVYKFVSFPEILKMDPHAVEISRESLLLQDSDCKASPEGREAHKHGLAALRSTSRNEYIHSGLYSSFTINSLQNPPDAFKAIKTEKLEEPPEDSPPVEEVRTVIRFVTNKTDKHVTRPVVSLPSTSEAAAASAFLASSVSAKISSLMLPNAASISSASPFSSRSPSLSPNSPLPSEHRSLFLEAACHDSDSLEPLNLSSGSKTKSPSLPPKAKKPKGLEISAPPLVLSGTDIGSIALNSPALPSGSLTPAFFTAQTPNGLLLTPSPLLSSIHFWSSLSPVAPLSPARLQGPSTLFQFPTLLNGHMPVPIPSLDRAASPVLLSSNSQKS
# Method in brief: as §1
# [10] = target: T7, FEV (Homo sapiens, UniProt Q99581 1-238); conditions: protein: recombinant; tags: N-terminal GST; dsDNA, one strand shown
# T7 sequence: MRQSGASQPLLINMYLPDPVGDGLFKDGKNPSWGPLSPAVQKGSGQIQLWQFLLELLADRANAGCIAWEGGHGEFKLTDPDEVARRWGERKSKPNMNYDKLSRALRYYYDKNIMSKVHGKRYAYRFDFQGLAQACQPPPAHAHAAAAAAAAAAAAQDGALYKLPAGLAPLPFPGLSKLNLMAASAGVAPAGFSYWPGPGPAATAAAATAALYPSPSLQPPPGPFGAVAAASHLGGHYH
# Method in brief: as §1
# [11] = target: ETV5 (Homo sapiens, UniProt P41161 1-510); conditions: protein: recombinant; tags: N-terminal GST; dsDNA, one strand shown
# Chain of ETV5 (P41161 whole entry): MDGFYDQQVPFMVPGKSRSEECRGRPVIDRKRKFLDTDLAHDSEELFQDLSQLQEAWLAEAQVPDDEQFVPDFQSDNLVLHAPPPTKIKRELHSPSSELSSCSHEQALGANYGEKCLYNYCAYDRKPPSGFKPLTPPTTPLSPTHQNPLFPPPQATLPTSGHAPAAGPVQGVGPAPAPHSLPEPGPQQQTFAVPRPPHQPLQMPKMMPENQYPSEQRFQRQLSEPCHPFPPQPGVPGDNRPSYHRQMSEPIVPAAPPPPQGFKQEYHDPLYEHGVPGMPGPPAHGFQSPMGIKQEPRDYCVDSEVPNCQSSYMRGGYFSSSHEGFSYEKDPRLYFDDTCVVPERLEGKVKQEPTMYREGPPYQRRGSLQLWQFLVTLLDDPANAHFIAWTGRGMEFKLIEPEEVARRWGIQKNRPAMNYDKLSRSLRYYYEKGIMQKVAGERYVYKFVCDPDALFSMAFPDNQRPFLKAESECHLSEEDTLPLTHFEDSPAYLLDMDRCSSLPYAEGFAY
# Method in brief: as §1
# [12] = target: HSF1 (Homo sapiens, UniProt Q00613 1-529); conditions: protein: recombinant; tags: N-terminal GST; chain copies: 3; dsDNA, one strand shown
# Chain of HSF1 (Q00613 whole entry): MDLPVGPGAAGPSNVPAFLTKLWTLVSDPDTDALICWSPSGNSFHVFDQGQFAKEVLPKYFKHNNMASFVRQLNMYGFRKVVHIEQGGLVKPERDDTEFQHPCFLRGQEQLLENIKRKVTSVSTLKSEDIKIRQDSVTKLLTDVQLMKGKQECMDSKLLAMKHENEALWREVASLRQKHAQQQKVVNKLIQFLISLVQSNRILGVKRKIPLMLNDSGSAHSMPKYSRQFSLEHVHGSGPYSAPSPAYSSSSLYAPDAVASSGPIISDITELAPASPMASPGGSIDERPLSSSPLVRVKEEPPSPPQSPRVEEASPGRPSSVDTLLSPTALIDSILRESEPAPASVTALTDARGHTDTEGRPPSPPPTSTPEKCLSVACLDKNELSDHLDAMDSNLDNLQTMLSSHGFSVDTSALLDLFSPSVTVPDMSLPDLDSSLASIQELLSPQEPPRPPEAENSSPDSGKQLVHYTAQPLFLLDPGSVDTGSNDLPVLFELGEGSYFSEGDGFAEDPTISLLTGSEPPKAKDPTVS
# Method in brief: as §1
# [13] = target: T8, SPIC (Homo sapiens, UniProt Q8N5J4 1-248); conditions: protein: recombinant; tags: N-terminal GST; dsDNA, one strand shown
# T8 sequence: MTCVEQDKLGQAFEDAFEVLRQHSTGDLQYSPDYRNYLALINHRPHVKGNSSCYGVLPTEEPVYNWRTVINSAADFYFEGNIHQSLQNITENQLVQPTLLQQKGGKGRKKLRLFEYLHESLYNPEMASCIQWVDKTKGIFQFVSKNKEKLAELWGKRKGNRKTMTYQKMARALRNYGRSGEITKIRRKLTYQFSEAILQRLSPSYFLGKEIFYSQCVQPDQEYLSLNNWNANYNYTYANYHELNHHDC
# Method in brief: as §1
# [14] = target: ELF4 (Homo sapiens, UniProt Q99607 1-663); conditions: protein: recombinant; tags: N-terminal GST; dsDNA, one strand shown
# Chain of ELF4 (Q99607 whole entry): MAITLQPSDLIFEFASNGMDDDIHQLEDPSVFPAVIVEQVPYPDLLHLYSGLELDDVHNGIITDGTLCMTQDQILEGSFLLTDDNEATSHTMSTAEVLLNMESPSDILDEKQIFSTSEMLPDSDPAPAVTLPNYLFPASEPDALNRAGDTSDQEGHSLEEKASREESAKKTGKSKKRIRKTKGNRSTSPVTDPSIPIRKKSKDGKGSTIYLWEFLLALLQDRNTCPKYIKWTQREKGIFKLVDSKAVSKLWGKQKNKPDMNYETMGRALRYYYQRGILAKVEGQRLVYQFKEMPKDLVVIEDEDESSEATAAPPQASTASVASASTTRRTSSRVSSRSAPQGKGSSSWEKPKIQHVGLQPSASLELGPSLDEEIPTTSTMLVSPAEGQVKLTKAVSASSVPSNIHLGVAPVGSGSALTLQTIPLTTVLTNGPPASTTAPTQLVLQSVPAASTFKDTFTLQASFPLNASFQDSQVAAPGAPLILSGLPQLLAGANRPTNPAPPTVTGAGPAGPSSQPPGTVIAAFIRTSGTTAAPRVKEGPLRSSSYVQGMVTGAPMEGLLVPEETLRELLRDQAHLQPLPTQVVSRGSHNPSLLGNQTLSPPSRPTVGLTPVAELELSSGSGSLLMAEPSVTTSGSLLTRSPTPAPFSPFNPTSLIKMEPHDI
# Method in brief: as §1
# [15] = target: T9, ELK4 (Homo sapiens, UniProt P28324-2 1-405); conditions: protein: recombinant; tags: N-terminal GST; dsDNA, one strand shown
# T9 sequence: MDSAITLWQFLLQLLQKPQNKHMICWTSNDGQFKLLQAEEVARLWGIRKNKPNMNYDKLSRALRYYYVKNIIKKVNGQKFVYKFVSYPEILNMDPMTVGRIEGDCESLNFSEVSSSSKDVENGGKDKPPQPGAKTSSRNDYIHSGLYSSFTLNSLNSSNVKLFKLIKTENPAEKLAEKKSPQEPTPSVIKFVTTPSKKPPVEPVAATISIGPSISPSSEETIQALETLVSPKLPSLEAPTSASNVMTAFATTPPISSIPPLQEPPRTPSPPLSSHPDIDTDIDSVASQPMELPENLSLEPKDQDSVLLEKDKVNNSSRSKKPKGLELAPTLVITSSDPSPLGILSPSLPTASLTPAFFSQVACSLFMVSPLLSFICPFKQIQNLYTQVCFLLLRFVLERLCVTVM
# Method in brief: as §1
# [16] = target: T10, ETV2 (Homo sapiens, UniProt O00321 1-342); conditions: protein: recombinant; tags: N-terminal GST; dsDNA, one strand shown
# T10 sequence: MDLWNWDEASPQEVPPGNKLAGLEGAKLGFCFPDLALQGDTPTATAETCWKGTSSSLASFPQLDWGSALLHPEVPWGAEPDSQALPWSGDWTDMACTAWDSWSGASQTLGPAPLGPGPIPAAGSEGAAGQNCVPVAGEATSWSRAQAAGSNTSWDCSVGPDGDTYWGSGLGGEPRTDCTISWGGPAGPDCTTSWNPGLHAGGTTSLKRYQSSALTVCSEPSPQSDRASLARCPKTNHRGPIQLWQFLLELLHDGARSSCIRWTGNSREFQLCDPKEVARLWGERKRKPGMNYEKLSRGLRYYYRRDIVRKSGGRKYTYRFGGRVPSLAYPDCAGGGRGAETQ
# Method in brief: as §1
# [17] = target: T11, ELF3 (Homo sapiens, UniProt P78545 1-371); conditions: protein: recombinant; tags: N-terminal GST; dsDNA, one strand shown
# T11 sequence: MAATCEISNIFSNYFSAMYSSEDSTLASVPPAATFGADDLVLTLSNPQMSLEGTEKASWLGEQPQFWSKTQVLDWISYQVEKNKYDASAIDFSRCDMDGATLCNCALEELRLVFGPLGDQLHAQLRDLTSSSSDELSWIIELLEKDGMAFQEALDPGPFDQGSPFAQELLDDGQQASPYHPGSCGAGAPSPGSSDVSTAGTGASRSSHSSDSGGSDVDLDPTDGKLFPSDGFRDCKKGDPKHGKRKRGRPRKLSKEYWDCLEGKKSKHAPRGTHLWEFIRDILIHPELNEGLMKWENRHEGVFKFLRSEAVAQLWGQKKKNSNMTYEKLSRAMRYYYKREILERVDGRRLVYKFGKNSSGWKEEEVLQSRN
# Method in brief: as §1
# [18] = target: CRX (Homo sapiens, UniProt O43186 1-299); conditions: protein: recombinant; tags: N-terminal GST; dsDNA, one strand shown
# Chain of CRX (O43186 whole entry): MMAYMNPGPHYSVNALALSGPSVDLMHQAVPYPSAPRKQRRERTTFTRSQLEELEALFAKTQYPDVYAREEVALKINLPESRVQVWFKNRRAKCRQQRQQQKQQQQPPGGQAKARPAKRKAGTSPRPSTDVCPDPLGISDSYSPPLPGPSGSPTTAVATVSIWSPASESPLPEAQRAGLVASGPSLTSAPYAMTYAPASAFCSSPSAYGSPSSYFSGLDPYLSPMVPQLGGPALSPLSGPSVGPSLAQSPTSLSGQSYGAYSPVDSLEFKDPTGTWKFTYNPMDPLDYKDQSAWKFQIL
# Method in brief: as §1
# [19] = target: ETV1 (Homo sapiens, UniProt P50549 1-477); conditions: protein: recombinant; tags: N-terminal GST; dsDNA, one strand shown
# Chain of ETV1 (P50549 whole entry): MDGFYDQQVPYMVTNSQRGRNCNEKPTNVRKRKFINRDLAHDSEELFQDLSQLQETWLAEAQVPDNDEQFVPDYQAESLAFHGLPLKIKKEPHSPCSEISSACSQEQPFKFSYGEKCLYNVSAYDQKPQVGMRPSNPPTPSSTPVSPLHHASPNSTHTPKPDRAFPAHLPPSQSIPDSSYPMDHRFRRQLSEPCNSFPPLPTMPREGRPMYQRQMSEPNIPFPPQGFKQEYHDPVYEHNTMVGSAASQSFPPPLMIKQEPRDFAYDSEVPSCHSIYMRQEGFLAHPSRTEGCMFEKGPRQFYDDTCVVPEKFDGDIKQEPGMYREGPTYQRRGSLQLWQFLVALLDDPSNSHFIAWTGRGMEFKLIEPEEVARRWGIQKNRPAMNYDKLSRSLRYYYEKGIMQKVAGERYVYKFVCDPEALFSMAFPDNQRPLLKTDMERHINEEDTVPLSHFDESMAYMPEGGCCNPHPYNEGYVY
# Method in brief: as §1
sequence,measurement,setting,value
CCGTAA,binding signal,[1],"1.09 fold enrichment (6-mer frequency, TF over GST control)"
same,binding signal,[2],"1.1 fold enrichment (6-mer frequency, TF over GST control)"
same,binding signal,[3],"1.1 fold enrichment (6-mer frequency, TF over GST control)"
same,binding signal,[4],"1.14 fold enrichment (6-mer frequency, TF over GST control)"
same,binding signal,[5],"1.09 fold enrichment (6-mer frequency, TF over GST control)"
same,binding signal,[6],"1.17 fold enrichment (6-mer frequency, TF over GST control)"
same,binding signal,[7],"1.13 fold enrichment (6-mer frequency, TF over GST control)"
same,binding signal,[8],"1.06 fold enrichment (6-mer frequency, TF over GST control)"
same,binding signal,[9],"1.14 fold enrichment (6-mer frequency, TF over GST control)"
same,binding signal,[10],"1.07 fold enrichment (6-mer frequency, TF over GST control)"
same,binding signal,[11],"1.06 fold enrichment (6-mer frequency, TF over GST control)"
same,binding signal,[12],"1.09 fold enrichment (6-mer frequency, TF over GST control)"
same,binding signal,[13],"1.03 fold enrichment (6-mer frequency, TF over GST control)"
same,binding signal,[14],"1.14 fold enrichment (6-mer frequency, TF over GST control)"
same,binding signal,[15],"1.15 fold enrichment (6-mer frequency, TF over GST control)"
same,binding signal,[16],"1.2 fold enrichment (6-mer frequency, TF over GST control)"
same,binding signal,[17],"1.1 fold enrichment (6-mer frequency, TF over GST control)"
same,binding signal,[18],"1.27 fold enrichment (6-mer frequency, TF over GST control)"
same,binding signal,[19],"1.05 fold enrichment (6-mer frequency, TF over GST control)"
